# From the supplement of paper PMC8728848
# Shown is part of a subset that was picked to be rich in the strongest signals.
# B1: Surfactant Protein D (rat); Neck + Carbohydrate Recognition Domain (NCRD) (Rattus norvegicus) (protein)
# chain: MLLFLLSALVLLTQPLGYLEAEMKTYSHRTMPSACTLVMCSSVESGLPGRDGRDGREGPRGEKGDPGLPGAAGQAGMPGQAGPVGPKGDNGSVGEPGPKGDTGPSGPPGPPGVPGPAGREGALGKQGNIGPQGKPGPKGEAGPKGEVGAPGMQGSAGARGAGPKGERGVPGERGVPGNTGAAGSAGAMGPQGSPGARGPPGLKGDKGIPGDKGAKGESGLPDVASLRQQVEALQGQVQHLQAAFSQYKKVELFPNGQSVGEKIFKTAGFVKPFTEAQLLCTQAGGQLASPRSAAENAALQQLVVAKNEAAFLSMTDSKTEGKFTYPTGESLVYSNWAPGEPNDDGGSEDCVEIFTNGKWNDRACGEKRLVVCEF
# B2: Tulipa lectin C-1 (Tulipa hybrid) (protein)
# chain: MGMALVVALAVALASTVAGQQNVLLSGNTLANEESLSYGSVKFIMQNDCNLVLYGGGFQSNTASNGKKCTLTLNNNGHLIINDGLTGRVVWRNSNAQNPVGRYAAVLRPAPGTADVAIYGPAIWSTNDEFSYQESGVVPHKLGRETPNLPRMQNLLFSGQTLYGTDGMLSSNDGSTTFELSKCQLSLSLGNEVKWKVAPTVENGKENYCHVRLDHRGHLSLLNDDNVVLFRSIPTNGVEPPIGDYVLIVEKGAGYIYGPPIWNTYDNRRYKVASA
# Legend:
# Assay in all cases: glycan array binding signal (z-score within array); higher = stronger binding
# Conditions in all cases: glycan notation: IUPAC condensed, linker removed
# [1] = target: Fuc(a1-2)Gal(b1-4)GlcNAc(b1-3)Gal(b1-4)GlcNAc
# In short: (§1)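 Glycan array data were curated from 3228 arrays in the Consortium for Functional Glycomics database and kept only where the protein sequence was available. Glycan names were converted to IUPAC-condensed notation, and columns mapping to the same glycan were averaged. The binding signal is a within-array Z-score, averaged across arrays of the same protein sequence at different concentrations or buffers and across linkers. Negative Z-scores can be read as non-binding.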
# [2] = target: Fuc(a1-3)[Gal(b1-4)]GlcNAc6S
# In short: as §1
# Gal(a1-4)Gal(b1-4)Glc = target: Gal(a1-4)Gal(b1-4)Glc
# In short: as §1
# Gal(a1-4)GlcNAc = target: Gal(a1-4)GlcNAc
# In short: as §1
# [3] = target: Gal(b1-3)GlcNAc(b1-3)Gal(b1-4)Glc
# In short: as §1
# [4] = target: Gal(b1-4)GalNAc(b1-3)[Fuc(a1-2)]Gal(b1-4)GlcNAc
# In short: as §1
# [5] = target: GlcNAc(b1-4)GlcNAc(b1-4)GlcNAc(b1-4)GlcNAc(b1-4)GlcNAc(b1-4)GlcNAc
# In short: as §1
# [6] = target: Man(a1-2)Man(a1-2)Man(a1-6)[Man(a1-3)]Man
# In short: as §1
# [7] = target: Man(a1-2)Man(a1-3)[Man(a1-2)Man(a1-6)]Man
# In short: as §1
# [8] = target: Man(a1-2)Man(a1-3)[Man(a1-2)Man(a1-6)]Man(a1-6)[Man(a1-2)Man(a1-2)Man(a1-3)]Man
# In short: as §1
# [9] = target: Man(a1-2)Man(a1-6)[Man(a1-3)]Man(a1-6)[Man(a1-2)Man(a1-2)Man(a1-3)]Man
# In short: as §1
# [10] = target: Man(a1-2)Man(a1-6)[Man(a1-3)]Man(a1-6)[Man(a1-2)Man(a1-2)Man(a1-3)]Man(b1-4)GlcNAc(b1-4)GlcNAc
# In short: as §1
# Man(a1-6)Man = target: Man(a1-6)Man
# In short: as §1
# [11] = target: Neu5Ac(a2-3)Gal(b1-3)GalNAc(b1-3)Gal(a1-4)Gal(b1-4)Glc
# In short: as §1
# [12] = target: Neu5Ac(a2-3)Gal(b1-3)GalNAc(b1-3)Gal(b1-4)GlcNAc
# In short: as §1
# [13] = target: Neu5Ac(a2-3)Gal(b1-4)GlcNAc(b1-2)Man(a1-3)[Neu5Ac(a2-6)Gal(b1-4)GlcNAc(b1-2)Man(a1-6)]Man(b1-4)GlcNAc(b1-4)GlcNAc
# In short: as §1
# [14] = target: Neu5Ac(a2-3)Gal(b1-4)[Fuc(a1-3)]GlcNAc
# In short: as §1
# [15] = target: Neu5Ac(a2-6)Gal(b1-4)GlcNAc(b1-2)Man(a1-3)[Neu5Ac(a2-6)Gal(b1-4)GlcNAc(b1-2)Man(a1-6)]Man(b1-4)GlcNAc(b1-4)GlcNAc
# In short: as §1
# [16] = target: Neu5Ac(a2-6)Gal(b1-4)GlcNAc(b1-3)Gal(b1-4)GlcNAc
# In short: as §1
# [17] = target: Neu5Ac(a2-8)Neu5Ac(a2-8)Neu5Ac(a2-3)Gal(b1-4)Glc
# In short: as §1
# [18] = target: Gal(b1-3)GalNAc(b1-3)Gal(b1-4)Glc
# In short: as §1
# [19] = target: Gal(b1-4)GlcNAc(b1-2)Man(a1-3)[Gal(b1-4)GlcNAc(b1-2)Man(a1-6)]Man(b1-4)GlcNAc(b1-4)GlcNAc
# In short: as §1
# [20] = target: GlcNAc(b1-2)Man(a1-3)[GlcNAc(b1-2)Man(a1-6)]Man(b1-4)GlcNAc(b1-4)GlcNAc
# In short: as §1
# [21] = target: GlcNAc(b1-3)Gal(b1-4)GlcNAc
# In short: as §1
# [22] = target: Man(a1-2)Man(a1-3)[Man(a1-3)[Man(a1-6)]Man(a1-6)]Man(b1-4)GlcNAc(b1-4)GlcNAc
# In short: as §1
# [23] = target: Man(a1-3)[Man(a1-6)]Man(b1-4)GlcNAc(b1-4)GlcNAc
# In short: as §1
# [24] = target: Neu5Ac(a2-6)Gal(b1-4)GlcNAc(b1-3)Gal(b1-4)[Fuc(a1-3)]GlcNAc(b1-3)Gal(b1-4)[Fuc(a1-3)]GlcNAc
# In short: as §1
# [25] = target: Neu5Ac(a2-6)GalNAc(b1-4)GlcNAc
# In short: as §1
Binder,glycan array binding signal (z-score) [1],glycan array binding signal (z-score) [2],glycan array binding signal (z-score) (Gal(a1-4)Gal(b1-4)Glc),glycan array binding signal (z-score) (Gal(a1-4)GlcNAc),glycan array binding signal (z-score) [3],glycan array binding signal (z-score) [4],glycan array binding signal (z-score) [5],glycan array binding signal (z-score) [6],glycan array binding signal (z-score) [7],glycan array binding signal (z-score) [8],glycan array binding signal (z-score) [9],glycan array binding signal (z-score) [10],glycan array binding signal (z-score) (Man(a1-6)Man),glycan array binding signal (z-score) [11],glycan array binding signal (z-score) [12],glycan array binding signal (z-score) [13],glycan array binding signal (z-score) [14],glycan array binding signal (z-score) [15],glycan array binding signal (z-score) [16],glycan array binding signal (z-score) [17],glycan array binding signal (z-score) [18],glycan array binding signal (z-score) [19],glycan array binding signal (z-score) [20],glycan array binding signal (z-score) [21],glycan array binding signal (z-score) [22],glycan array binding signal (z-score) [23],glycan array binding signal (z-score) [24],glycan array binding signal (z-score) [25]
B1,-0.183,0.145,-0.276,-0.242,-0.194,-0.02,-0.108,4.11,3,13.2,4.18,8.4,-0.223,-0.176,-0.198,-0.117,0.004,0.111,-0.105,-0.048,–,–,–,–,–,–,–,–
B2,-0.2,–,–,–,–,–,–,–,–,–,–,–,–,–,–,–,–,5.26,–,–,-0.226,5.37,4.39,-0.23,-0.179,4.98,-0.093,-0.003
